Experimental data taken from PubChem BioAssay (NCI).
Compounds without any hit were thinned out: in the full panel of roughly 79,000, 15% have a hit. A number with no mark means an inactive call. Active and inactive are the calls of the source. Cut-off read from the data, not from the text of the source: active = growth inhibition above about 70%; inactive = the rest.

What was measured:
[1] = NCI Yeast Anticancer Drug Screen. Data for the rad50 strain (AID 155);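 note: 0% = growth of vehicle-only cultures of the same strain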; settings: S. cerevisiae rad50 strain growth inhibition; at 50.0 µM; active compounds read high
Method in brief: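 Compounds were tested on a yeast strain with an engineered DNA damage repair alteration; the reported value is growth inhibition normalised to vehicle treatment.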

[2] = NCI Yeast Anticancer Drug Screen. Data for the mec2-1 strain (AID 157); settings: S. cerevisiae mec2-1 strain, at 50.0 µM, active compounds read high
Method in brief: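 Mutant yeast (mec2-1) grown with compound; growth inhibition relative to vehicle control reported.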

[3] = NCI Yeast Anticancer Drug Screen. Data for the sgs1 mgt1 strain (AID 161);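 note: 0% = growth of cultures given vehicle only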; settings: S. cerevisiae sgs1 mgt1 strain, at 50.0 µM, active compounds read high
Method in brief: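 Compounds are added to genetically altered yeast, and growth is compared with cultures given vehicle alone to give percent inhibition.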

[4] = NCI Yeast Anticancer Drug Screen. Data for the cln2 rad14 strain (AID 165);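 note: 0% = growth equal to vehicle treated cultures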; settings: S. cerevisiae cln2 rad14 strain, at 50.0 µM, active compounds read high
Method in brief: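 Readout is yeast growth inhibition versus vehicle-treated controls, using a strain with cln2 and rad14 alterations exposed to compound.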

[5] = NCI Yeast Anticancer Drug Screen. Data for the bub3 strain (AID 167); settings: S. cerevisiae bub3 mutant strain, at 50.0 µM, active compounds read high
Method in brief: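 Growth of a checkpoint-deficient yeast mutant is measured after compound exposure. Values represent inhibition relative to vehicle.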

[6] = NCI Yeast Anticancer Drug Screen. Data for the mlh1 rad18 strain (AID 175); settings: S. cerevisiae mlh1 rad18 strain growth inhibition; at 50.0 µM; active compounds read high
Method in brief: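 Genetically defined yeast (DNA repair-deficient) exposed to compounds; growth inhibition determined relative to vehicle.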

CC[CH2][Sn](=[O])[CH2]c1ccccc1
growth inhibition [1]: 11.9%
growth inhibition [2]: 24.6%
growth inhibition [3]: 13.6%
growth inhibition [4]: 8.9%
growth inhibition [5]: 17.5%
growth inhibition [6]: -44.5%

COc1cc(Cl)c(OP(=O)(OC)OC)cc1Cl
growth inhibition [1]: -3.8%
growth inhibition [2]: 9.4%
growth inhibition [3]: 12.3%
growth inhibition [4]: -1.9%
growth inhibition [5]: -1.05%
growth inhibition [6]: 5.75%

COC1CC(OC2OC(CO)C(O)C(O)C2O)/C(=C\C#N)C(O)C1OC (stereo not given)
growth inhibition [1]: 1.95%
growth inhibition [2]: -3.05%
growth inhibition [3]: 1.8%
growth inhibition [4]: 9.25%
growth inhibition [5]: 2.35%
growth inhibition [6]: -58.2%

CCOc1ccc([N+](=O)[O-])cc1CNCCBr
growth inhibition [1]: 3.3%
growth inhibition [2]: -1.3%
growth inhibition [3]: -0.45%
growth inhibition [4]: -22.1%
growth inhibition [5]: -3.1%
growth inhibition [6]: 12.2%

COc1cccc(/C=N/[N-]C(=O)c2ccncc2)c1[O-].[Ni+2].[OH3+]
growth inhibition [1]: -14.6%
growth inhibition [2]: -4.05%
growth inhibition [3]: -12.1%
growth inhibition [4]: 18.1%
growth inhibition [5]: -12.2%
growth inhibition [6]: -14.2%

CN(C)c1ccc(/C=C/[N+](=O)[O-])cc1
growth inhibition [1]: -3%
growth inhibition [2]: -17.4%
growth inhibition [3]: 12.4%
growth inhibition [4]: -15.7%
growth inhibition [5]: 0.6%
growth inhibition [6]: -3.25%

Cc1ccc(C2=CCNCC2)cc1
growth inhibition [1]: -9.45%
growth inhibition [2]: -24.3%
growth inhibition [3]: -4.3%
growth inhibition [4]: 6.75%
growth inhibition [5]: -12%
growth inhibition [6]: -2.65%

N/C(=N\N=C\c1ccccc1O)N[N+](=O)[O-]
growth inhibition [1]: -17.5%
growth inhibition [2]: -22.9%
growth inhibition [3]: -14.8%
growth inhibition [4]: -108%
growth inhibition [5]: -19.2%
growth inhibition [6]: -5.85%

C=C(C)CCP(=S)(OCC)OCC
growth inhibition [1]: -27.9%
growth inhibition [2]: -18.3%
growth inhibition [3]: -24.2%
growth inhibition [4]: -22.7%
growth inhibition [5]: 5.45%
growth inhibition [6]: -3.45%

CN(C)CCc1ccc(Cl)cc1Cl
growth inhibition [1]: 11.1%
growth inhibition [2]: 14.3%
growth inhibition [3]: -2.5%
growth inhibition [4]: 6.6%
growth inhibition [5]: 3.75%
growth inhibition [6]: 22.4%

Cc1cccc(NC(=O)CCl)c1
growth inhibition [1]: 1.65%
growth inhibition [2]: -23.4%
growth inhibition [3]: 10.8%
growth inhibition [4]: -4.6%
growth inhibition [5]: 21.9%
growth inhibition [6]: 19.8%

COc1cc2c(cc1O)N=C[C@@H]1CCC(O)N1C2=O (mixture of isomers)
growth inhibition [1]: 19.6%
growth inhibition [2]: 16.3%
growth inhibition [3]: 19.2%
growth inhibition [4]: 58.8%
growth inhibition [5]: -2.2%
growth inhibition [6]: 3.9%

COC(=O)c1cccc2cc3cccc[n+]3cc12
growth inhibition [1]: 3.7%
growth inhibition [2]: -5.5%
growth inhibition [3]: -9.3%
growth inhibition [4]: -35.3%
growth inhibition [5]: -1.05%
growth inhibition [6]: 0.75%

C=CCc1cc(-c2cc(CC=C)c(O)c(CN(CCCl)CCCl)c2)cc(CN(CCCl)CCCl)c1O
growth inhibition [1]: 41.5%
growth inhibition [2]: 49.8%
growth inhibition [3]: 47.1%
growth inhibition [4]: 43.1%
growth inhibition [5]: 60%
growth inhibition [6]: 44.1%

O=CNc1ccc(Cl)cc1C(=O)c1ccccc1
growth inhibition [1]: 9.8%
growth inhibition [2]: -0.35%
growth inhibition [3]: 15.2%
growth inhibition [4]: 28.8%
growth inhibition [5]: 21.6%
growth inhibition [6]: 4.4%

N=C(N)SCc1ccc(Cl)c(Cl)c1 (tested in a mixture with another compound)
growth inhibition [1]: 13.6%
growth inhibition [2]: 10.8%
growth inhibition [3]: -3.55%
growth inhibition [4]: -6.1%
growth inhibition [5]: 3.5%
growth inhibition [6]: 10.7%

Clc1ccc(C2ON2c2ccccc2)cc1 (stereo not given) (tested in a mixture with another compound)
growth inhibition [1]: 3.1%
growth inhibition [2]: 14.6%
growth inhibition [3]: 16.2%
growth inhibition [4]: 4.45%
growth inhibition [5]: -8.4%
growth inhibition [6]: 18.2%

O=C(C1CO1)C(Cl)(Cl)Cl (stereo not given)
growth inhibition [1]: -3.95%
growth inhibition [2]: -6.85%
growth inhibition [3]: 3.8%
growth inhibition [4]: -8.2%
growth inhibition [5]: -15.2%
growth inhibition [6]: -2.35%

CC(C)OP(=S)(OC(C)C)SSSP(=S)(OC(C)C)OC(C)C
growth inhibition [1]: 14.2%
growth inhibition [2]: 3.75%
growth inhibition [3]: 1.95%
growth inhibition [4]: -3.1%
growth inhibition [5]: 12.7%
growth inhibition [6]: 6.25%

Nc1nc(N)c2n[nH]nc2n1
growth inhibition [1]: -18.5%
growth inhibition [2]: -6.45%
growth inhibition [3]: -22.1%
growth inhibition [4]: -105%
growth inhibition [5]: 3.55%
growth inhibition [6]: -15.3%

CC(CC(C#N)(c1ccccc1)c1ccccc1)[N+]1(C)CCCCCCC1 (stereo not given)
growth inhibition [1]: 11.9%
growth inhibition [2]: 1.2%
growth inhibition [3]: 2.85%
growth inhibition [4]: 1.65%
growth inhibition [5]: 1.35%
growth inhibition [6]: 19%

O=C1C2CCN(CC2)C1Cn1cnc2c(Cl)ncnc21 (stereo not given)
growth inhibition [1]: -3.9%
growth inhibition [2]: 4.1%
growth inhibition [3]: -4.35%
growth inhibition [4]: -0.55%
growth inhibition [5]: -2.55%
growth inhibition [6]: -0.75%

O=[N+]([O-])O.[NH-]C1CCCCC1[NH-].[NH-]C1CCCCC1[NH-].[OH-].[OH-].[Pt+4].[Pt+4] (stereo not given)
growth inhibition [1]: 49.8%
growth inhibition [2]: -4.8%
growth inhibition [3]: -29.3%
growth inhibition [4]: -5.45%
growth inhibition [5]: -41%
growth inhibition [6]: 30.2%

COC(=O)[C@H]1[C@@H](O)[C@@]2(O)c3c(OC)cc(OC)cc3O[C@@]2(c2ccc3c(c2)OCO3)[C@@H]1c1ccccc1
growth inhibition [1]: 89% (active)
growth inhibition [2]: 92.5% (active)
growth inhibition [3]: 91% (active)
growth inhibition [4]: 90.2% (active)
growth inhibition [5]: 88.2% (active)
growth inhibition [6]: 92.2% (active)

O=C(/C=C/c1ccccc1)Nc1ccc(Cl)cc1C(=O)c1ccccc1
growth inhibition [1]: -2.6%
growth inhibition [2]: 14.8%
growth inhibition [3]: 7.6%
growth inhibition [4]: -6.6%
growth inhibition [5]: 40.4%
growth inhibition [6]: 20.4%

c1ccc(C(NC2=NCCO2)c2ccccc2)cc1
growth inhibition [1]: -19%
growth inhibition [2]: -33%
growth inhibition [3]: -60.8%
growth inhibition [4]: -21.5%
growth inhibition [5]: -17.2%
growth inhibition [6]: -45.8%

[N-]=[N+]=C1CNC(=O)NC1=O
growth inhibition [1]: 9.9%
growth inhibition [2]: -19.6%
growth inhibition [3]: -10.6%
growth inhibition [4]: 0.05%
growth inhibition [5]: -0.15%
growth inhibition [6]: 1.05%

CN1CCN(Cc2ccccc2)C(C#N)C1 (stereo not given)
growth inhibition [1]: -2.6%
growth inhibition [2]: -8.75%
growth inhibition [3]: -0.35%
growth inhibition [4]: -25.9%
growth inhibition [5]: -17.4%
growth inhibition [6]: -11.7%

[C-]#[O+].[C-]#[O+].[C-]#[O+].[C-]#[O+].[Cr].c1ccc([PH+](CC[PH+](c2ccccc2)c2ccccc2)CC[PH+](c2ccccc2)c2ccccc2)cc1
growth inhibition [1]: 14.9%
growth inhibition [2]: 3.75%
growth inhibition [3]: -3.35%
growth inhibition [4]: 32.2%
growth inhibition [5]: 19.4%
growth inhibition [6]: 6.2%

CCOC(=O)/C(=C\c1cccc(F)c1)[Se]c1ccccc1
growth inhibition [1]: 29.4%
growth inhibition [2]: 7.15%
growth inhibition [3]: 21.9%
growth inhibition [4]: 8.3%
growth inhibition [5]: 46.8%
growth inhibition [6]: 36.6%

O=[As](O)(O)c1ccc2nc3cc([As](=O)(O)O)ccc3nc2c1
growth inhibition [1]: -11.1%
growth inhibition [2]: -3%
growth inhibition [3]: -20.4%
growth inhibition [4]: 3.8%
growth inhibition [5]: 2.35%
growth inhibition [6]: -30.9%

C(/COc1cccnc1)=N\NC1=NCCN1
growth inhibition [1]: -12.2%
growth inhibition [2]: -29.6%
growth inhibition [3]: -44.8%
growth inhibition [4]: 3.7%
growth inhibition [5]: -21.9%
growth inhibition [6]: -35.9%

Cc1ccc(O)cc1
growth inhibition [1]: -27.4%
growth inhibition [2]: 24.1%
growth inhibition [3]: -22%
growth inhibition [4]: -31.2%
growth inhibition [5]: 1.1%
growth inhibition [6]: -30.1%

ClCCN(CCCl)c1ccc(-c2csc(Cc3ccccc3)n2)cc1
growth inhibition [1]: -2%
growth inhibition [2]: -7.35%
growth inhibition [3]: -2.7%
growth inhibition [4]: -20%
growth inhibition [5]: -4.3%
growth inhibition [6]: -19.9%

COc1cc(C(=O)O)cc(OC)c1OC
growth inhibition [1]: -19.9%
growth inhibition [2]: -19.6%
growth inhibition [3]: -23.1%
growth inhibition [4]: -26.8%
growth inhibition [5]: 2.05%
growth inhibition [6]: -9.95%

C[CH2][Pb]([CH2]C)([CH2]C)[n]1ccnc1
growth inhibition [1]: -22.6%
growth inhibition [2]: -6.8%
growth inhibition [3]: -11.9%
growth inhibition [4]: -29.3%
growth inhibition [5]: -1.4%
growth inhibition [6]: -9%

O=[As](O)(O)c1ccccc1
growth inhibition [1]: 18.2%
growth inhibition [2]: -7.1%
growth inhibition [3]: 4.75%
growth inhibition [4]: 4.65%
growth inhibition [5]: -38.1%
growth inhibition [6]: -15.7%

O=c1oc2ccccc2c(O)c1C(c1cnc2ccccc2c1)c1c(O)c2ccccc2oc1=O
growth inhibition [1]: 33.4%
growth inhibition [2]: 40.2%
growth inhibition [3]: 12.7%
growth inhibition [4]: 26.2%
growth inhibition [5]: -5.7%
growth inhibition [6]: 47%

C=CC(=O)NCO
growth inhibition [1]: -3.9%
growth inhibition [2]: 15.2%
growth inhibition [3]: -1.4%
growth inhibition [4]: -20.4%
growth inhibition [5]: 3.6%
growth inhibition [6]: -12.3%

O=NN(CS(=O)(=O)O)c1ccccc1
growth inhibition [1]: -5.9%
growth inhibition [2]: -3.05%
growth inhibition [3]: -1.6%
growth inhibition [4]: -29.2%
growth inhibition [5]: 6.4%
growth inhibition [6]: 0.4%

NC(Cc1ccc(N(CCCl)Cc2ccccc2)cc1)C(=O)O (stereo not given)
growth inhibition [1]: 10.1%
growth inhibition [2]: -13.2%
growth inhibition [3]: 2%
growth inhibition [4]: -3.85%
growth inhibition [5]: -29.2%
growth inhibition [6]: -31.5%

NCC(O)c1ccc2c(c1)OCO2 (stereo not given)
growth inhibition [1]: -48.8%
growth inhibition [2]: -12.7%
growth inhibition [3]: -11.3%
growth inhibition [4]: -31.4%
growth inhibition [5]: -1.4%
growth inhibition [6]: -8.65%

CC(=O)OC1CC(OC2C(O)CC(OC3C(O)CC(OC4CCC5(C)C(CCC6C5CC(O)C5(C)C(C7=CC(=O)OC7)CCC65O)C4)OC3C)OC2C)OC(C)C1OC1OC(CO)C(O)C(O)C1O (stereo not given)
growth inhibition [1]: 6.05%
growth inhibition [2]: -15.4%
growth inhibition [3]: -25.1%
growth inhibition [4]: 5%
growth inhibition [5]: 5.7%
growth inhibition [6]: 10.6%

C=C[CH2][Sn]([CH2]C=C)([c]1ccccc1)[c]1ccccc1
growth inhibition [1]: 47.6%
growth inhibition [2]: 18.6%
growth inhibition [3]: 28.8%
growth inhibition [4]: 6.7%
growth inhibition [5]: -7.55%
growth inhibition [6]: 16.4%

O=[N+]([O-])C1CC/C(=N/O)c2nonc21 (stereo not given)
growth inhibition [1]: 0.3%
growth inhibition [2]: 9.5%
growth inhibition [3]: 18.5%
growth inhibition [4]: 19.6%
growth inhibition [5]: 5.3%
growth inhibition [6]: 18.6%
